Experimental data taken from ChEMBL document CHEMBL1157539, “Thousands of chemical starting points for antimalarial lead identification” (Nature, 2010).

test system: Plasmodium falciparum; test: GSK_TCMDC: Inhibition of Plasmodium falciparum Dd2 in whole red blood cells, using parasite LDH activity as an index of growth. Test compounds present at 2uM; format: functional

SMILES	Inhibition
CC1(C)NC(N)=NC(=N)N1OCOc1ccc(Cl)cc1.Cl	96%
Cc1ccc(C2CC(c3cccs3)=NN2C(=O)c2ccc(Br)o2)cc1 (stereo not given)	69%
Cc1cccc2nc(-c3ccc(-c4cccc(NC(=O)Nc5ccc(F)c(F)c5F)c4)cc3)[nH]c12	89%
COC(=O)c1cccc(OCCNC2CCN(C[C@H](O)c3ccnc4ccc(OC)cc34)CC2)c1.O=C(O)C(=O)O	96%
CC(Cc1ccc(C(=O)Nc2ccc(CC(C)NCCc3cccc(Cl)c3)cc2)cc1)NCCc1ccc(C(F)(F)F)cc1 (stereo not given)	88%
Cc1nc(N/C=C/c2ccc(O)cc2)cc(N2CCCC2)n1	54%
Cc1nc(-c2cccc3c(NC(=O)Nc4ccc5nccc(N6CCN(C)CC6)c5c4)cccc23)no1.Cl	84%
COc1cc(Cc2cnc(N)nc2N)cc(OCCCCCC(N)=O)c1OC	0%
CCc1nc2nc(C)cc(Nc3ccc(F)c(Cl)c3)n2n1	77%
COc1ccc2ncc(F)c([C@@H](O)CN3CCC(NCc4ccc5c(c4)NCCS5)CC3)c2n1.Cl	69%
COc1ccc(N2CCN(CCCCNC(=O)c3ccc(NC(=O)c4cccc(Cl)c4)cc3)CC2)c(OC)c1	33%
CC(C)N1CCN(C(CN2CCN(CCCOc3cccc(F)c3)CC2)c2ccc(F)cc2)CC1.Cl (stereo not given)	38%
CC1(C)NC(N)=NC(=N)N1OCOc1cc(Cl)c(Cl)cc1Cl.Cl	98%
COc1ccc(-c2ccccc2CNC2Cc3ccccc3C2)cc1S(=O)(=O)NCCN1CCCC1.O=C(O)C(F)(F)F	47%
CNCC(C)(C)c1nc(-c2ccc(Cl)c(O)c2)c(-c2ccncc2)[nH]1.Cl	96%
CCOc1cc(/C=N/Nc2nc3ccccc3[nH]2)ccc1OCc1ccc([N+](=O)[O-])cc1	1%
Cc1ccc(C(NC(=O)c2ccccc2)c2ccc3cccnc3c2O)cc1 (stereo not given)	72%
c1ccc(-c2nc(Nc3nc4ccccc4[nH]3)[nH]c2-c2ccccc2)cc1	61%
COc1ccc2nccc(N3C[C@H]4C[C@@H]3CN4CCNCc3ccc4c(n3)NC(=O)CS4)c2n1.Cl	0%
CC(Cc1ccc(C(=O)OCCOC(=O)c2ccc(CC(C)NCC(O)c3cccc(C(F)(F)F)c3)cc2)cc1)NCC(O)c1cccc(C(F)(F)F)c1 (stereo not given)	86%

SMILES	Inhibition
CC(C)C(=O)NC(c1cccs1)c1cc(Cl)c2cccnc2c1O (stereo not given)	91%
Cc1cc2ccccc2c(CON2C(=N)N=C(N)NC2(C)C)c1C.Cl	31%
COc1ccc(S(=O)(=O)N2CCOCC2)cc1NC(=O)c1cc2ccccc2o1	0%
Cc1ccc(O)cc1Nc1ccnc2cc(-c3ccccc3)ccc12.Cl	99%
CCN(CC)CC(O)Cc1c2ccc([N+](=O)[O-])cc2nc2cc(OC)c(OC)cc12 (stereo not given)	37%
O=C(Nc1ccc(-c2nc3ccccc3[nH]2)cc1)c1ccc(N2CCOCC2)c([N+](=O)[O-])c1	28%
O=C(Nc1ccc(Cl)cc1)Nc1cccc(-c2ccc(-c3nc4ccccc4[nH]3)cc2)c1	6%
CC(C)[C@H](NC(=O)c1ccc(O)c(-c2cccc(C(F)(F)F)c2)c1)C(=O)NCCN1CCCCC1	29%
OC(c1ccc(Cl)cc1)(c1ccc(Cl)cc1)C(c1ccc(Cl)cc1)n1ccnc1 (stereo not given)	100%
O=C(Nc1cccc(CN2CCCN(CCc3ccccc3)CC2)c1)c1cc2ccccc2s1.O=C(O)C(F)(F)F	39%
COc1ccc(Cl)cc1N1CCN(CCCNC(=O)c2ccc(-c3nc4cc5ccccc5cc4[nH]3)c(F)c2)CC1	62%
CN(C)c1nc2cc(-n3cnc4cc(-c5ccc(Cl)cc5)sc4c3=O)ccc2n1CCCN1CCCC1.O=C(O)C(F)(F)F	73%
CC(=O)Oc1cc(C)ccc1C1CCN(CCCCNC(=O)c2ccc(-c3ccc(C(F)(F)F)cc3)cc2)CC1	94%
Cc1cccc2nc(-c3ccc(-c4cccc(NC(=O)C(C)CN(C)C)c4)cc3)[nH]c12 (stereo not given)	61%
CCN(CCCN1CCCCC1)c1cc(C)nc(Nc2ccc(C(C)C)cc2)n1.O=C(O)C(F)(F)F	51%
CCN(CC)CCN(Cc1ccc(-c2ccc(C(F)(F)F)cc2)cc1)C(=O)Cn1c(SCc2ccc(F)cc2)nc(=O)c2sccc21.O=C(O)C(O)C(O)C(=O)O	65%
CC(C)N1CCC(N(Cc2ccc(-c3ccc(C(F)(F)F)cc3)cc2)C(=O)Cn2c(SCc3cccc(F)c3F)cc(=O)c3c2CCC3)CC1.O=C(O)C(O)C(O)C(=O)O	42%
CC(C)(Oc1ccc(Cl)cc1)C(=O)NCCC1CCN(CCCCCNC(=O)/C=C/c2ccc(Cl)c(Cl)c2)CC1	37%
O=C(Nc1ccc(OC2CCN(Cc3ccc(F)cc3)CC2)c(Cl)c1)c1ccoc1.O=C(O)C(F)(F)F	90%
CNC(=O)C1Cc2c([nH]c3cc(Br)ccc23)C2(CCN(CCc3ccccc3)CC2)N1 (stereo not given)	31%
